High-throughput results as filed in PubChem.
FLuc inh = inhibitors of firefly (Photinus pyralis) luciferase; purified P. pyralis luciferase, luminescence, biochemical; Potency, µM (top dose mostly 115 µM), actives largely listed as inhibitors; 76,000 compounds, 2.5% hits; also: nearly all actives have a fitted effect of over 65% in size
Target sequence (P08659 whole entry, looked up): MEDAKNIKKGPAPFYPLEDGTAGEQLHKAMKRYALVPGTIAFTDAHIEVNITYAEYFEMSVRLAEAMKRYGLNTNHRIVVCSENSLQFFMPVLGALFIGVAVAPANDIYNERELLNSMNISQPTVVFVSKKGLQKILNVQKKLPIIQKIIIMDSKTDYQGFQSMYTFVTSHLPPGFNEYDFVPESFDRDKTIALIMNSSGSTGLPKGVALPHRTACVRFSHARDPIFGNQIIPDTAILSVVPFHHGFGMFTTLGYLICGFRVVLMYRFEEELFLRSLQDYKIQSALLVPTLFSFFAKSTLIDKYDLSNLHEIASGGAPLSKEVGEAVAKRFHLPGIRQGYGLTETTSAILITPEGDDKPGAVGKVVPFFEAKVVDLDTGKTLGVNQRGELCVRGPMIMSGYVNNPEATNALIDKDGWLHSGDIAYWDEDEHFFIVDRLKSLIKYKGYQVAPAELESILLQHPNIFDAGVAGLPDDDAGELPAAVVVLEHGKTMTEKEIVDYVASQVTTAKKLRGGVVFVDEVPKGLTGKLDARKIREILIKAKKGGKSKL
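FLuc 10nM, D-luciferin 10uM, ATP 10uM, Mg acetate 10mM, Tris acetate pH 7.5, Tween/BSA; cpd qHTS; enzyme added last; CCD luminescence.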
hNpr1 antagonist = antagonists of human natriuretic peptide receptor Npr1; P16066; AID 1347048; 76,000 compounds, 1.6% hits; HEK293 hNpr1 GloSensor cGMP, ANP-stimulated luminescence; Potency, µM (titrated, usually from 46.3 µM), usual class: inhibitors; calls by dose curve; also: nearly all actives have a fitted effect of over 60% in size
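Compound pre-incubated 30 min at room temperature on GloSensor-loaded HEK293 cells stably carrying hNpr1 and the pGS-40F cGMP biosensor. Stimulation uses hNppA at 0.1 nM final; luminescence is taken at baseline and 20 min post-agonist.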
GPT2 inhibitor = GPT2 alanine aminotransferase inhibition; Q8TD30; Recombinant GPT2, coupled pyruvate oxidase/HRP Amplex Red fluorescence; Potency, µM (titrated, usually from 57.7 µM), hits mostly inhibitors; 100,000 compounds, 0.25% hits; also: nearly all actives have a fitted effect of over 60% in size
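Recombinant GPT2 (10ng/uL) with 250uM a-KG and 2mM L-alanine, 30 min at room temperature, in HEPES pH 7.5 buffer. Pyruvate detected by pyruvate oxidase/HRP/Amplex Red fluorescence after 30 min in the dark; AOA (50uM) as positive control.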
HEK293 tox = cytotoxic compounds in HEK 293 cells. HEK 293 viability, ATP luminescence (CellTiter-Glo), 48-72 h. Potency, µM (highest dose often 115 µM), hits mostly inhibitors. 94,000 compounds, 6.6% hits. AID 1345083; also: nearly all actives have a fitted effect of over 60% in size
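ATP-coupled CellTiter-Glo luminescence served as viability read-out, recorded 10 min after reagent addition at room temperature. HEK 293 cells, 250 cells/well, had been incubated with pintool-transferred compound for 48 or 72 hr at 37 degree Celsius.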
NIH3T3 tox = NIH 3T3 cell cytotoxicity. AID 1345082. 94,000 compounds, 4.3% hits. Potency, µM (series often up to 96.7 µM), most hits filed as inhibitors. NIH 3T3 viability, CellTiter-Glo ATP luminescence, 48-72 h; also: nearly all actives have a fitted effect of over 55% in size
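Cells were seeded at 400 per well, treated with pin-transferred compound, and kept 48 or 72 hr at 37 °C before CellTiter-Glo addition and luminescence imaging of cellular ATP.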
Large screens that a line does not name were inactive. A selection: hits, their analogues and other compounds. The true share with any hit is near 10%. Unless noted, calls follow the shape of the dose curve; as a rule, active = well fitted curve in the direction sought with a large enough effect; inconclusive = small, poorly fitted or top-dose-only effect, or another doubt; inactive = no such curve, though single readings can be large; an effect the other way counts as inactive or inconclusive.

CN(Cc1ccccc1)C(=O)CN1C(=O)COc2ccc(C(=O)COc3ccccc3F)cc21	HEK293 tox 50µM
COC(=O)[C@@H]1Cc2ncn(Cc3ccc(OC)cc3)c2CN1Cc1ccc(F)cc1	hNpr1 antagonist inconclusive, HEK293 tox 63µM, NIH3T3 tox inconclusive
COc1ccc(C(=O)N[C@@H]2CN(C(=O)Nc3ccc(F)cc3)CCC[C@H]2O)cc1	FLuc inh inconclusive, HEK293 tox inconclusive, NIH3T3 tox 100µM
O=C(Cc1cccc(F)c1)NCc1nnc2cc(-c3nc(C4CC4)no3)ccn12	none
C[C@H]1[C@@H]2[C@H]3OC(=O)[C@@H](C)[C@@H]3CC[C@@]2(C)CC[C@@H]1NC(=O)c1ccccn1	HEK293 tox 100µM
O=C(Nc1ccc2oc(-c3ccccc3)nc2c1)C1CCN(c2cnn(Cc3ccccc3)c(=O)c2)C1 (centres undefined)	FLuc inh inconclusive
CN(C)C(=O)c1cccnc1OC1CCN(C(=O)c2cccs2)C1 (centres undefined)	none
O=C(Nc1ccccc1)N1CCN(c2nccc(Nc3ccccc3F)n2)CC1	HEK293 tox inconclusive, NIH3T3 tox 45µM (no result: FLuc inh, hNpr1 antagonist)
CS(=O)(=O)N1CCn2ncc(C(=O)N3CCOCC3)c2C1	none (no result: FLuc inh, hNpr1 antagonist)
CCc1nnc(CN2CCC(N3CCCC(C(=O)NCc4ccccn4)C3)CC2)o1 (centres undefined)	none
CC(C)C[C@@H]1N[C@H](C(=O)NCCCN2CCCC2=O)Cc2c[nH]c3cccc1c23	HEK293 tox inconclusive
COc1ccccc1C(=O)N1CCC(n2cc(-c3nc(-c4ccccc4)no3)nn2)C1 (centres undefined)	FLuc inh 31.6µM, hNpr1 antagonist 12.6µM, HEK293 tox 28.2µM, NIH3T3 tox inconclusive
Cc1c(-c2ccc(F)cc2)[nH]c2ccc(CNC(=O)[C@@H]3CCCO3)cc12	FLuc inh 35.5µM, HEK293 tox 50.1µM, NIH3T3 tox inconclusive
CC1(c2ccccc2)N(Cc2cccnc2)C(=O)OC12CCN(C(=O)c1ccc(F)cc1)CC2 (centres undefined)	NIH3T3 tox inconclusive
Cc1c(C(C)NC(=O)C(=O)c2ccco2)cnn1-c1cccc2ccccc12 (centres undefined)	HEK293 tox 44.7µM, NIH3T3 tox inconclusive
O=C(NCCc1ccccc1)N1CCC(OCCOc2cccnc2)CC1	none (no result: FLuc inh, hNpr1 antagonist)
O=C(c1ccsc1)N1CCCC2(C1)Nc1cccnc1NC2=NCc1ccccc1 (centres undefined)	none
N#Cc1cccc(CN2CC[C@H](c3nc4ccccc4[nH]3)C2)c1	HEK293 tox 50.1µM, NIH3T3 tox 56.2µM
Cc1noc(C)c1-c1cc2c(c(-c3ccccc3Oc3ccccc3)c1)C(=O)N(C)C2	GPT2 inhibitor inconclusive, HEK293 tox inconclusive, NIH3T3 tox 13µM
CC(=O)c1ccc(NC(=O)O[C@@H]2CO[C@H]3[C@@H]2OC[C@@H]3n2cc(-c3ccccc3)nn2)cc1	none
CCCS(=O)(=O)N1CCCC(C(=O)NCc2ccccc2)CCNC(=O)CC1 (centres undefined)	none
COc1ccc(C(=O)N2CCCC(n3cc(-c4nc(-c5ccccc5)no4)nn3)C2)cc1F (centres undefined)	FLuc inh inconclusive, hNpr1 antagonist inconclusive, HEK293 tox 20µM, NIH3T3 tox inconclusive
CCCc1noc(-c2cn(C3CCN(C(=O)c4cccc(F)c4)CC3)nn2)n1	NIH3T3 tox 35.5µM
CN1CCN(C(CN)C2CCCCC2)CC1 (centres undefined)	HEK293 tox inconclusive, NIH3T3 tox 44.7µM (no result: FLuc inh, hNpr1 antagonist)
O=C(NC1CCCN(c2cc(-c3ccc(F)cc3)[nH]n2)C1)c1ccc(F)c(F)c1 (centres undefined)	HEK293 tox 45µM, NIH3T3 tox inconclusive
COc1ccc(C(=O)N2CCCC3(C2)C(=NC2CCCCC2)NC(=O)N3c2cc(F)cc(F)c2)cc1 (centres undefined)	none (no result: FLuc inh, hNpr1 antagonist)
C=CC[C@@H]1C=C(C)C[C@H](C)C[C@H](OC)[C@H]2O[C@@](O)(C(=O)C(=O)N3CCCC[C@H]3C(=O)O[C@H](C(C)=C[C@@H]3CC[C@H](O)[C@H](OC)C3)[C@@H](C)[C@@H](O)CC1=O)[C@@H](C)C[C@@H]2OC	none (no result: FLuc inh, hNpr1 antagonist, HEK293 tox, NIH3T3 tox)
O=C(c1ccc(Cl)cc1)N1CCC(Cc2nc(-c3cnccn3)no2)CC1	hNpr1 antagonist inconclusive, GPT2 inhibitor inconclusive, HEK293 tox inconclusive, NIH3T3 tox 25µM
Cc1ccc(-c2nnc3ccc(NC4CCC4)nn23)nc1	HEK293 tox inconclusive, NIH3T3 tox inconclusive
O=[S+]([O-])(NC1CCN(c2ccnc3ccnn23)CC1)c1cccc(C(F)(F)F)c1	HEK293 tox 45µM, NIH3T3 tox inconclusive (no result: FLuc inh, hNpr1 antagonist)
CCN1c2cc(C(=O)Nc3ccc(F)cc3)ccc2C(=O)N2CCCCC21 (centres undefined)	HEK293 tox inconclusive, NIH3T3 tox inconclusive
COCCC(=O)N1CCOc2ccc(CN3CCc4ccccc4C3)cc2C1	none
O=C(NCC1Cn2cccc2CN1Cc1ccccc1)c1ccc2cc[nH]c2c1 (centres undefined)	HEK293 tox 79.4µM, NIH3T3 tox inconclusive
COc1ccc(CCN2Cc3cc(NC(=O)c4ccc(OC)cc4)ccc3OC(C)C2=O)cc1 (centres undefined)	HEK293 tox 89µM
COCCNc1nc(-c2c(C)noc2C)cc2cc(CO)oc12	NIH3T3 tox inconclusive
Cc1ccc(C(=O)NCC2CCCCC(=O)N2)cn1 (centres undefined)	none
CC(C)CCN1CCC(C2CCN(Cc3ccccn3)C2)CC1 (centres undefined)	none
O=C1[C@@H]2C[C@@H](CN2C(=O)C2CC2)Oc2ccccc2N1Cc1ccccc1	none
COc1ccc(Nc2ccnc(N3CCN(C(=O)Cc4cccc(Cl)c4)CC3)n2)cc1	HEK293 tox inconclusive, NIH3T3 tox 28.2µM (no result: FLuc inh, hNpr1 antagonist)
CC(C)N1CCN(C(=O)c2csc(N3CCN(c4cccc(Cl)c4)CC3)n2)CC1	HEK293 tox inconclusive, NIH3T3 tox inconclusive
COc1ccccc1-c1cccc(C(=O)N2CCN([S+](=O)([O-])c3cccs3)CC2)c1	HEK293 tox 20µM, NIH3T3 tox inconclusive (no result: FLuc inh, hNpr1 antagonist)
CC1=NS(=O)(=O)N(C)C=C1C(=O)OCc1nc(C)no1	none
Cc1nn(-c2ccccc2)c2c1C(C(C)C)N(C1CN(C(=O)C3CCCC3)C1)C2=O (centres undefined)	HEK293 tox 45µM, NIH3T3 tox 40µM (no result: FLuc inh, hNpr1 antagonist, GPT2 inhibitor)
COc1ccc(C(=O)N(C)C2CCOc3ccccc32)cc1 (centres undefined)	FLuc inh inconclusive
CCCNC(=O)c1cccc2c1CCN2C(=O)Nc1ccc(OC)cc1	FLuc inh 0.355µM, hNpr1 antagonist 5.01µM, HEK293 tox inconclusive, NIH3T3 tox inconclusive
COc1ccccc1Nc1ccnc(N2CCCC(C(=O)NC3CCOCC3)C2)n1 (centres undefined)	none (no result: FLuc inh, hNpr1 antagonist)
CNC(=O)c1cc(S(=O)(=O)N2CC[C@H](CO)[C@H](O)C2)cs1	none
c1cncc(CN2CC[C@H](c3nc4ccccc4[nH]3)C2)c1	HEK293 tox inconclusive
c1ccc(-c2ccccc2CN[C@@H]2C[C@@H]3CO[C@H](c4ccccc4)C[C@@H]3C2)cc1	HEK293 tox inconclusive, NIH3T3 tox 18µM (no result: FLuc inh, hNpr1 antagonist, GPT2 inhibitor)
